# This is a sample that favours compounds with a hit; in the whole collection about 3.9% have one here.
# KKLEB tox: cytotoxicity in KKLEB CF airway cells, primary screen, cytotoxicity control for CF NF-kB inhibitor project, cell-based, uHTS, fluorescence assay plates; KKLEB CF airway cells viability, ATPlite luminescence, overnight; active compounds read low; cells stimulated with P. aeruginosa culture filtrate; activity change (cytotoxicity), % at 5 µM; actives 0.36% (n = 360,000); AID 602141, 2011;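 active means corrected activity change at or below -50% at 5 µM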
# HIF-2a block: HIF-2a reporter inhibitors, primary screen, luminescence, 786-0 RCC cells | inhibition, % at 18.8 µM | 786-0 RCC cells HIF-2a reporter, luciferase luminescence, overnight | actives 0.72% (n = 360,000);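 active means inhibition of the luminescence signal of 40% or more relative to plate controls, in a single-dose primary screen at 18.75 µM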
# Peg3 promoter: Peg3 promoter-driven luciferase inhibitors, primary screen, cell-based, HeLa, luciferase luminescence; actives 1.7% (n = 360,000); AID 588405, 2011; inhibition, % at 20 µM; HeLa PEG-Prom luciferase reporter, overnight;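 active means inhibition of at least 50% at 20 µM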
# CF NFkB block: inhibitors of PAF-induced NF-kB signaling, primary screen, cell-based, GFP fluorescence, uHTS; inhibition, % at 5 µM; AID 588850, 2011; KKLEB NF-kB-GFP reporter, GFP fluorescence overnight; actives 0.86% (n = 360,000);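 active means at least 50% inhibition at 5 µM, scaled per plate between neutral and stimulator controls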;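 further: PAF is a Pseudomonas aeruginosa culture filtrate used as stimulus; plate controls were PAF-stimulated DMSO wells for no effect and unstimulated DMSO wells for full effect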
# TWEAK Fn14 block: inhibitors of TWEAK-Fn14 signaling, primary screen, luciferase reporter cells, uHTS | TWEAK-stimulated Fn14 reporter cells, luciferase luminescence, 8 h | inhibition, % at 10 µM | actives 2% (n = 360,000); in the data active means inhibition above about 50%
# TROY NFkB inh: inhibitors of TROY-driven NF-kB signaling, primary screen, Q293 LMP1-TROYcd cells, NF-kB luciferase, uHTS; Q293 LMP1-TROYcd NF-kB luciferase reporter, 4 h; inhibition, % at 10 µM; AID 1347056, 2019; actives 0.98% (n = 360,000);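 active means compounds whose plate-normalised and pattern-corrected inhibition of the luciferase reporter signal at the single screening dose is 50% or more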
# Mdm2-MdmX confirm: retested Mdm2-MdmX interaction blockers, confirmation, cell-based, luminescence, single concentration, set 2; SaOS-2 split-luciferase Mdm2/MdmX complementation; AID 504601, 2011; shares compounds with HIF-2a block; actives 99% (n = 740); inhibition, % at 8 µM;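 active means mean inhibition of the luminescence signal across two replicates at or above 26 percent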
# HIF-2a conf: HIF-2a reporter inhibitor retest, confirmation, luminescence, 786-0 RCC cells | shares compounds with HIF-2a block | HIF-2a luciferase reporter luminescence, overnight | inhibition, % at 18.8 µM | actives 56% (n = 1,800) | AID 651580, 2012;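 active means mean inhibition across four replicates of at least 40 percent at the single tested concentration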
# HIF-1a counter: HIF-1a luciferase reporter signal reduction – MiaPaCa-2 cells, single concentration, counter-screen for HIF-2a inhibitor project, confirmation; shares compounds with HIF-2a block; MiaPaCa-2 HIF-1a luciferase reporter, desferoxamine, overnight; inhibition, % at 18.8 µM; actives 72% (n = 1,800); AID 651589, 2012;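 active means mean inhibition of the reporter signal across four replicates at the single tested dose of 50% or more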
# * hit, by the source's call; · = not tested or not shown.
SMILES,KKLEB tox,HIF-2a block,Peg3 promoter,CF NFkB block,TWEAK Fn14 block,TROY NFkB inh,HIF-2a conf,HIF-1a counter,others
CCCCCc1ccc(-c2ccc(/C=C/C(N)=O)cc2)nc1,-0.9,-66.9,-36.8,3.2,15.9,-6.9,·,·,
Cc1cc(Oc2ccccc2)nc(-c2ccccc2)n1,-10.7,-63.7,-30.5,11.8,-21.0,-8.4,·,·,
CC(NC(=O)CN(C)S(=O)(=O)c1ccc(Br)s1)c1ccccc1 (stereo unspecified),1.8,-3.7,2.5,-7.6,-6.6,-18.3,·,·,
COC(=O)C1=CN(c2ccc(OC)cc2)C(N)=C(C#N)C1c1ccc(OC)cc1 (stereo unspecified),·,-18.8,·,·,·,·,·,·,
CN(C)CCNC(=O)c1coc(=O)c(Br)c1,-3.1,18.6,9.8,-5.2,-8.3,14.4,·,·,
CCOc1cc2[nH]c(=O)n(CCc3ccc(OC)c(OC)c3)c(=O)c2cc1OCC,-6.3,-3.0,10.0,-9.6,9.3,0.6,·,·,
COC(=O)c1ccc(COc2ccccc2/C=C(\C#N)C(=O)Nc2c(C)cccc2C)cc1,-41.4,46.1*,62.1*,41.7,61.3*,31.5,45.1*,81.7*,
CCc1nnc(NC(=O)c2nc(S(=O)(=O)Cc3ccc(C)cc3)ncc2Cl)s1,-82.5*,49.9*,105.9*,93.6*,95.3*,51.1*,63.2*,107.5*,Mdm2-MdmX confirm=103.0*
CC(C)C[C@H]1CN([C@@H](CC(C)C)CN2CCCC2CN2C(=S)NC[C@@H]2Cc2ccccc2)C(=S)N1CC1CCCCC1 (stereo partly specified),·,-4.3,·,·,4.6,9.6,·,·,
CN(C)CCOC(=O)C12CC3(C)CC(C)(CC(C)(C3)C1)C2,-0.4,12.4,1.1,5.3,6.1,19.0,·,·,
CC(=O)c1sc(Nc2nc3ccc(F)cc3s2)nc1C,-5.8,-206.6,-266.9,-2.1,-86.1,-28.3,·,·,
COc1ccc2nc(-c3ccc(N)cc3)[nH]c2c1,6.5,69.6*,-116.8,-22.2,20.6,-2.5,79.9*,17.0,
COc1ccccc1N1C(=O)C=C(Sc2nc(C)cc(C)n2)C1=O,5.5,57.7*,87.0*,-4.7,10.9,-2.0,62.8*,-12.6,
O=C(O)c1ccccc1-c1ccccc1C(=O)NCCCO,6.6,48.2*,-4.9,-2.3,-22.3,10.5,0.9,-1.4,
CC(=O)c1ccc(NC(=O)c2cnn3ccccc23)cc1,15.4,75.3*,25.0,-25.1,70.7*,17.0,86.3*,47.4,
Cc1ccc([N+](=O)[O-])cc1S(=O)(=O)N1CCC(C)CC1,2.0,7.3,13.9,-16.0,3.4,-20.8,·,·,
CC(C)(C)c1ccc(C(=O)N2CCCCCC2=O)cc1,-3.6,88.6*,34.9,5.9,44.7,31.8,94.8*,81.7*,
CCc1ccc(NC(=O)CCc2ccc(CC)o2)cc1,0.2,-58.2,-14.8,10.3,-8.2,-4.2,·,·,
O=C(NCc1ccco1)C1CCN(c2nc3ccccc3n2Cc2ccc(F)cc2)CC1,-2.4,15.1,11.7,1.2,-5.1,2.7,·,·,
COCCCn1c(Cc2csc(Nc3ccccc3)n2)nnc1SCC(N)=O,-21.2,14.8,9.0,27.5,2.3,13.2,·,·,
COc1ccc(-n2c(C)c([N+](=O)[O-])c3ccc(O)c(CN(C)C)c32)cc1,-22.9,14.5,32.8,79.2*,79.6*,·,·,·,Mdm2-MdmX confirm=94.2*
CN(C)c1ccc(-n2cccc2/C=C/[N+](=O)[O-])cc1,-9.3,91.4*,93.8*,-36.4,60.4*,-30.6,89.2*,105.9*,
O=C(N/N=C/c1cccc(OC(=O)c2ccc3c(c2)OCO3)c1)c1cncc(Br)c1,13.0,4.3,6.0,2.8,-15.5,-32.6,·,·,
C=C(C(=O)c1ccccc1)C(c1ccccc1)C(C)C(=O)c1ccccc1 (stereo unspecified),-12.6,80.7*,38.0,-0.1,50.7*,-14.5,44.9*,96.0*,
Cc1nc2c(OCc3ccc(F)c(F)c3)cccn2c1N(C)C(=O)CCC1CCCC1,-18.3,0.6,25.9,-2.0,9.4,25.6,·,·,
SMILES,KKLEB tox,HIF-2a block,Peg3 promoter,CF NFkB block,TWEAK Fn14 block,TROY NFkB inh,HIF-2a conf,HIF-1a counter,others
COc1cc(OC)nc(Nc2nc(C(N)Cc3ccc(C(F)(F)F)cc3)cs2)n1 (stereo unspecified),-20.9,70.4*,115.0*,12.5,-28.1,-4.7,-2.1,104.7*,
Cn1nnnc1Sc1ncnc2scc(-c3ccc(C(F)(F)F)cc3)c12,-59.4*,94.4*,96.9*,72.5*,93.5*,54.5*,98.1*,102.5*,Mdm2-MdmX confirm=100.0*
CCOc1ccccc1NC(=O)c1nc(S(=O)(=O)Cc2cccc(C)c2)ncc1Cl,-102.2*,90.2*,106.2*,87.0*,78.5*,70.5*,85.9*,103.2*,Mdm2-MdmX confirm=102.5*
O=C(/C=C/c1ccccc1[N+](=O)[O-])Nc1ccccc1,-7.0,-229.6,-248.8,-11.1,-11.7,-50.3,·,·,
CC(=O)NC1(C(Cl)(Cl)Cl)Oc2ccccc2O1,-6.3,47.0*,23.7,2.1,-12.7,14.9,18.7,20.0,
C=CCS(=O)(=O)c1nc2ccccc2s1,-18.4,88.2*,104.1*,52.1*,28.2,0.5,-6.7,43.8,
CCOc1c(Br)cc(CNc2ccc3c(c2)OCCO3)cc1OC,-14.5,43.4*,33.2,33.0,84.7*,59.3*,39.9,77.0*,
COc1cc(OC)c(C(=O)/C=C/c2ccc(OCc3ccccc3)c(OC)c2)c(OC)c1,15.4,46.4*,48.4,-0.6,35.1,11.2,31.9,39.4,
CCOC(=O)Cc1csc(NC(=S)NC(=O)c2ccccc2)n1,6.9,85.3*,-11.4,3.4,-19.6,10.3,86.8*,43.3,
O=C(O)c1cccc(CSc2nnc(-c3ccc(Cl)cc3)o2)c1,4.8,70.4*,-40.0,-8.9,36.8,10.7,80.3*,26.5,
Brc1ccc2[nH]c3c(c2c1)CCC3,-2.5,-16.7,13.8,3.2,-53.1,9.3,·,·,
O=C(CCn1cnnn1)Nc1ccccc1,-15.4,1.9,-2.2,-32.6,3.3,-4.3,·,·,
